UHRF1 MBD2 ctr – human UHRF1 methylated DNA binding inhibitors | Q96T88 | UHRF1 binding to methylated oligo, TR-FRET | inhibition, % at 4.4 µM | AID 687016 | 370,000 compounds, 0.75% hits; in the data active = inhibition above about 21%;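 also: UHRF1 SRA domain binding a hemimethylated CpG hairpin DNA probe; 0% = median of test compound wells and 100% = reference inhibitor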
MBD2 inh – MBD2-methylated oligo binding inhibition; TR-FRET, MBD2 binding to methylated oligonucleotide; inhibition, % at 4.4 µM; Q9UBB5; AID 686964; 370,000 compounds, 0.31% hits; in the data active = inhibition above about 13%
PLCg1 inh – PLC-gamma1 (human) inhibition, primary screen; purified PLC-gamma1, fluorogenic substrate, fluorescence; P19174; 370,000 compounds, 0.84% hits; inhibition, % at 12.2 µM; AID 720700
PLC-beta3 inh – blocks human PLC-beta3 enzyme activity; AID 720704; inhibition, % at 12.2 µM; 370,000 compounds, 0.18% hits; Purified PLC-beta3, fluorogenic substrate, fluorescence; Q01970; in the data active = inhibition above about 11%;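 also: 0% = median of compound wells on plate and 100% = full blocker control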
Target sequence (Q01970 whole entry, looked up): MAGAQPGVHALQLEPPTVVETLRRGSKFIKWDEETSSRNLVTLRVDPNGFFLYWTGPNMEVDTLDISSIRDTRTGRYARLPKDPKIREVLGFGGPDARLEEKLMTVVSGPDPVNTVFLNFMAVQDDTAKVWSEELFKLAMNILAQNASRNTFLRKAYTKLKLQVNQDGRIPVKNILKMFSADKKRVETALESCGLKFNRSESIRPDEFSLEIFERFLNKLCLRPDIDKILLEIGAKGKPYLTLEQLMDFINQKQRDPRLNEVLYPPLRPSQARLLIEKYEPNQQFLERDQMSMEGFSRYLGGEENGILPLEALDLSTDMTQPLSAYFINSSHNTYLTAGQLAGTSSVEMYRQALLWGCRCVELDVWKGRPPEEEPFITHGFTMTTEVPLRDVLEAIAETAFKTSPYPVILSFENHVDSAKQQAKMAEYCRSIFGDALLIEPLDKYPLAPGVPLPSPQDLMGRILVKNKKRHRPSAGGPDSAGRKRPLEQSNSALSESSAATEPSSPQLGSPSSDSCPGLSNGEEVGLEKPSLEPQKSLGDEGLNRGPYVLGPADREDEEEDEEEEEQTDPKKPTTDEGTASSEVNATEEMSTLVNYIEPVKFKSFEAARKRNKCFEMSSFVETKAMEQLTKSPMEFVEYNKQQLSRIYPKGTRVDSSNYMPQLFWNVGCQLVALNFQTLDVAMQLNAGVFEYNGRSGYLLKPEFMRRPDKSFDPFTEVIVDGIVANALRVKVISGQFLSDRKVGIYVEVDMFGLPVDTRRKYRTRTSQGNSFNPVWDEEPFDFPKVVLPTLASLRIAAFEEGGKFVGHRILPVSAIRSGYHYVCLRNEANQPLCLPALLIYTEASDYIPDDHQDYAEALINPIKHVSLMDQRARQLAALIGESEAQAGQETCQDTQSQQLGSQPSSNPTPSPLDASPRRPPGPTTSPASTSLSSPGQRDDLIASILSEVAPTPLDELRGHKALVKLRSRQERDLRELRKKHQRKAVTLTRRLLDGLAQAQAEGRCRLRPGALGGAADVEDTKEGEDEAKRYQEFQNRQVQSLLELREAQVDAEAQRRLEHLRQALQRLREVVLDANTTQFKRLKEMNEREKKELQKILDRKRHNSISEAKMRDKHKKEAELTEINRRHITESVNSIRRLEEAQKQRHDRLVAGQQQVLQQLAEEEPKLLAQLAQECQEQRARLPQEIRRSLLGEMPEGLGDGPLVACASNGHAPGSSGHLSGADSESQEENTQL
LEDGF integ inh – blocks HIV-1 LEDGF/p75-dependent DNA integration; 370,000 compounds, 0.64% hits; inhibition, % at 3.7 µM; TR-FRET IN-LEDGF/p75 DNA integration, Eu/Cy5;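 active = inhibition above the screen-wide mean plus 3 SD, cut at about 13% in these data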;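 also: signal is the Cy5 over europium emission ratio at 671 and 618 nm; 0% = plate median of compound wells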
PLCgamma1 ctr – PLC-gamma1 inhibition, counter-screen for PLC-beta3 hits; shares compounds with PLCg1 inh; purified PLC-gamma1, fluorogenic substrate, fluorescence; inhibition, % at 12.3 µM; 3,300 compounds, 3.1% hits
PLCb3 confirm – confirmation of human PLC-beta3 inhibitors; shares compounds with PLCg1 inh; purified PLC-beta3, fluorogenic substrate fluorescence; inhibition, % at 12.3 µM; 3,300 compounds, 1% hits; AID 743261; in the data active = inhibition above about 11%
* = called active by the depositor; . = no result shown. In the library only some 2.4% were active in any assay of this set; here they are far more common. Rule as the data show it, unless noted: active = inhibition above about 9.5%; inactive = the rest.

SMILES	UHRF1 MBD2 ctr	MBD2 inh	PLCg1 inh	PLC-beta3 inh	LEDGF integ inh	PLCgamma1 ctr	PLCb3 confirm
COC(=O)C1CCN(C(=O)CCn2nnc(-c3cccs3)n2)CC1	3	5	-3	-5	-2	.	.
COC(=O)[C@]12C[C@H](CC(=O)NCCCCc3ccccc3)C(=O)N(Cc3ccco3)C1=C[C@H](C(C)(C)C)O[C@@H]2C	-4	1	1	-1	1	.	.
CCOc1cc(CNCCc2ccccc2)ccc1OCC(=O)NC(C)(C)C	0	-5	9.9*	-9	1	-1	3
CN(c1cccc(NC(=O)c2ccccc2N(C)S(C)(=O)=O)c1)S(C)(=O)=O	4	3	5	2	0	.	.
Cn1cc(CN2CCC(C(=O)NC(c3ccc(-c4ccccc4)cc3)c3cnccn3)CC2)c2ccccc21 (stereo not drawn)	2	2	12*	7	-4	-1	-1
O=S(=O)(O)c1ccc(N=NNc2ccc(Br)cc2)cc1	1	9	9.8*	-8	6	-6	-7
C/C(CC(=O)Nc1ccc([N+](=O)[O-])cc1)=N\NC(=O)c1ccccc1[N+](=O)[O-]	3	-4	11*	5	5	1	3
O=C(NCCN1CCC(Cc2ccccc2)CC1)C1CCCN(S(=O)(=O)c2ccc(Cl)s2)C1 (stereo not drawn)	2	0	8	5	4	.	.
Cc1ccc(CN2CC(C(=O)N(CC(C)C)c3c(N)n(Cc4ccccc4)c(=O)[nH]c3=O)CC2=O)cc1 (stereo not drawn)	0	2	10*	-7	-4	-4	0
Cn1cc(S(=O)(=O)CC(=O)N2CCc3ccccc32)c2ccccc21	0	-3	18*	16*	3	13*	15*
COc1ccc(OCC(=O)NCCC2=CCCCC2)c([N+](=O)[O-])c1	-1	-3	10*	4	8	0	-6
O=C(Nc1ccc(N=Nc2ccccc2)cc1)c1cccc(Cl)c1	0	-2	12*	8	3	2	3
CC1(C(=O)NS(=O)(=O)c2cccc(F)c2)CCN1C(=O)c1cccc(F)c1 (stereo not drawn)	1	-2	6	6	3	.	.
Cc1ccc(C(=O)CCC(=O)Nc2ccc(Cl)c(S(=O)(=O)Nc3cccc(Cl)c3)c2)cc1	5	6	11*	2	-6	-2	-9
CN=C(Nc1ccc(Cl)cc1)c1cccc(C(F)(F)F)c1	-1	-1	1	4	2	.	.
O=C1CCCC2=C1C(c1ccc(Br)cc1)c1c([nH]c(=S)[nH]c1=O)N2 (stereo not drawn)	1	0	-6	-22	8	.	.
COc1ccc(-n2c(COc3ccccc3)nnc2SCC(=O)Nc2ccc(OCc3ccccc3)cc2)cc1	3	8	9.6*	0	0	5	-9
COc1ccc2c(CN3CCOCC3)cc(=O)oc2c1	-2	-1	-7	-7	-1	.	.
O=C(Nc1ccccc1N1CCOCC1)c1ccc(Cl)c(S(=O)(=O)NCc2ccco2)c1	3	2	9.7*	-3	-1	-4	-4
CN(C)c1nc2c(c(=O)[nH]c(=O)n2C)n1Cc1ccccc1Br	3	-3	11*	11	2	-4	-2
CCOc1cccc(/C=N\NC(=O)c2cnccn2)c1O	-1	0	-1	4	-5	.	.
COC(=O)C1CN(Cc2ccc(C)cc2)CCS(=O)(=O)N1Cc1cn(Cc2ccc(Cl)cc2)nn1 (stereo not drawn)	8	-5	3	2	2	.	.
C[C@@H]1CN([C@H](C)CO)C(=O)CCCn2nncc2CO[C@@H]1CN(C)C(=O)Nc1cccc2ccccc12	-2	-4	-13	-23	-3	.	.
C#CCNC(=O)C[C@@H]1C(=O)N(Cc2ccc(OC)cc2)/C2=C/CCCCC[C@@]21C(=O)OCC	2	4	-1	-1	-2	.	.
COCCCNCC1C(Oc2ccc(Cl)cc2)C(=O)N1c1ccccc1C (stereo not drawn)	1	7	9.9*	-1	0	-3	-2
SMILES	UHRF1 MBD2 ctr	MBD2 inh	PLCg1 inh	PLC-beta3 inh	LEDGF integ inh	PLCgamma1 ctr	PLCb3 confirm
O=C(CSCc1ccc(F)cc1)Nc1ccccc1	-2	-5	3	5	2	.	.
COc1ccc(CNC(=O)C(C)Cc2ccccc2)cc1O (stereo not drawn)	4	-4	12*	7	-1	-5	-3
COC(=O)c1ccc(Cl)c(NC(=O)CN(c2ccc(OC)cc2)S(=O)(=O)c2ccccc2)c1	6	5	13*	8	2	-1	-5
COc1ccc2c(c1)CCCN2C(=O)C1CCCN(S(=O)(=O)c2ccc(C(C)(C)C)cc2)C1 (stereo not drawn)	0	2	1	-1	-2	.	.
O=C(Nc1nc(-c2ccncc2)cs1)c1ccc(S(=O)(=O)N2CCOCC2)cc1	1	-8	13*	6	5	-15	-11
COc1cccc(-c2ccc(CN3C(C(C)C)C(=O)N(Cc4cn(CCC5OCCO5)nn4)CCS3(=O)=O)cc2)c1OC (stereo not drawn)	-3	-8	12*	9	2	-3	2
Cc1ccccc1CNC1CCCCC1	3	-4	5	12*	-1	-4	-1
COc1ccc(N2CCN(C3CCCN(C(=O)CN4CCCC4=O)C3)CC2)cc1 (stereo not drawn)	5	7	9.8*	-7	-4	-5	-4
Clc1cc(Cl)cc(CNC2CCC23CCCCC3)c1 (stereo not drawn)	0	-4	-1	3	-1	.	.
CCOC(=O)[C@@]12CN(C(=O)OC(C)(C)C)CC=C1N(Cc1ccc(OC)cc1)C(=O)[C@H]2CC(=O)NCCc1ccccc1OC	-2	0	-1	0	-2	.	.
O=C(CCn1c(=O)[nH]c2ccccc2c1=O)NCCSCc1ccccc1	15	0	1	-3	-3	.	.
O=C(CSc1ncnc2c1oc1ccccc12)Nc1nc2ccccc2s1	-2	-6	9.6*	8	7	-5	-5
COc1ccc(C(=O)C2(C(=O)NCCO)CC(c3ccccn3)=NO2)cc1 (stereo not drawn)	0	0	1	-1	5	.	.
O=C(Cn1nc(CNc2ccc(Br)cc2)[n+]2c1CCCCC2)c1ccc([N+](=O)[O-])cc1	0	-5	9.8*	3	2	1	3
C[C@@H]1CCN(C2CC2)S(=O)(=O)c2c(cccc2N2CC[C@H](O)C2)O1	-1	0	-2	1	3	.	.
Cc1cc(=O)[nH]c(SCC(=O)Nc2cccc(Cl)c2F)n1	2	-3	4	4	4	.	.
COc1cc(C2Nc3ccc4ncccc4c3C3=C2C(=O)CCC3)cc(OC)c1OC (stereo not drawn)	-1	-5	-19	-33	2	.	.
C[C@H]1[C@@H](OC(=O)Nc2cccc(C(F)(F)F)c2)CC[C@@]23CCCN2C(=O)CCC[C@@H]13	1	-1	2	-5	-2	.	.
Cc1ccccc1NS(=O)(=O)c1ccc2c(c1)CCC(=O)N2	-2	0	13*	5	6	-5	-3

Source: PubChem
